Data taken from PubChem BioAssay AID1259309 (ICCB-Longwood Screening Facility, Harvard Medical School, 2017).
“And” between values parts separate entries of the source, which are not always exact repeats. Identical values can stand only once. Out of some 330,000 compounds screened, about 1,800 (0.55%) were called active. Cut-off read from the data, not from the text of the source: active = growth inhibition above about 68%; inactive = the rest. Many of the other results were omitted from the sample, so actives are more common in it than they were. The source holds several records for some structures; these can differ, active in one and inactive in another.

Experiment: growth inhibition of ugtP-null S. aureus, primary screen, RN4220 ugtP deletion, OD600 (AID 1259309);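 note: plate controls were untreated wells for no effect and antibiotic for full effect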
Conditions: 16 h, stronger effect = higher value

Row | SMILES | growth inhibition
1 | O=C(O)c1ccc(NC(=NS(=O)(=O)c2ccc(Cl)cc2)c2ccccc2)cc1 | 4.64% (inactive)
2 | O=C(NC(Nc1nc2ccc([N+](=O)[O-])cc2s1)(C(F)(F)F)C(F)(F)F)c1ccccc1 | 100% (active)
3 | Cc1nn(-c2ccccc2)c(Cl)c1/C=C/C(=O)c1ccc(O)cc1 | 86.2% (active)
4 | Cc1c(N2C(=O)CSC2=NN=Cc2ccccc2O)c(=O)n(-c2ccccc2)n1C | 7.58% (inactive)
5 | O=C(/C=C/Nc1ccccc1)c1cnc(-c2ccccc2)s1 | -8.21% (inactive)
6 | COc1ccc(NC(=O)/C(Cl)=C(/Cl)S(=O)Cc2ccc(C)cc2)cn1 (centres undefined) | 99.4% (active)
7 | CC(=NNC(=O)c1nnn(-c2nonc2N)c1-c1cccs1)c1ccc(O)cc1 | -2.71% (inactive)
8 | CC(=NNc1nc(-c2ccc(Cl)cc2)cs1)c1cccs1 | -2.32% (inactive)
9 | O=C(Nc1nnc(-c2ccccc2)o1)c1cc(-c2cccs2)nc2ccccc12 | 96.3% (active)
10 | O=[N+]([O-])c1c(NCCO)cc(Sc2nc3ccccc3s2)c2nonc12 | 99.9% (active)
11 | CCOc1cc(C=NNC(=O)c2cccc(S(=O)(=O)N3CCOCC3)c2)ccc1OCC(=O)N(C)C | 7.71% (inactive)
12 | Cc1ccc(N2C(=O)C3N=NN(CC(=O)N4N=C(c5cccc6ccccc56)CC4c4ccccc4)C3C2=O)cc1 (centres undefined) | -14.5% (inactive)
13 | OCCC1CC(O)C(O)[C@@]2(CCCc3ccccc3O2)O1 (some centres undefined) | -2.74% (inactive) and 36.1% (inactive) and 95.4% (active)
14 | OCc1ccc(OCCCOc2cccc3cccnc23)cc1 | -3.52% (inactive)
15 | O=C(Nc1nnc(-c2ccco2)o1)c1ccc(S(=O)(=O)N2CCOCC2)cc1 | 11.9% (inactive)
16 | N#CC(=NNc1ccc(Cl)cc1)C(=O)c1ccccc1 | 99.4% (active)
17 | CCOc1ccc2ccccc2c1C=NNC(=O)CNC(=O)C(c1ccccc1)c1ccccc1 | 22.4% (inactive)
18 | CCCC(C#Cc1ccc(N(C)C)cc1)=C1c2ccccc2C(=O)N1c1ccccc1 | 13.2% (inactive)
19 | COc1ccc(-c2csc3ncnc(N4CCN(S(=O)(=O)c5cccc(F)c5)CC4)c23)cc1 | -16.7% (inactive)
20 | Cc1cccc(NC(=S)NN=C(c2ccccc2)C(C)C)c1 | 36.3% (inactive)
21 | CC(C)(C)OC(=O)NC(Cc1ccccc1)C(=O)NC(CO)C(O)C1CC1C(=O)NC1CC1 (centres undefined) | -0.531% (inactive)
22 | CCC1CCCCN1C(=O)NC(CCSC)C(=O)OC (centres undefined) | 7.53% (inactive)
23 | O=C(NC(=S)Nc1cccc2c(O)cccc12)c1cccc(Br)c1 | 99.6% (active)

Row | SMILES | growth inhibition
24 | O=C(CN1CCCCC1)Nc1ccc(Br)cc1C(=O)c1ccccc1Cl | 88.6% (active)
25 | COc1ccc(C=NNC(=O)COc2ccc(C(C)(C)C)cc2)cc1Cn1nc(C)cc1C | 0.349% (inactive)
26 | Cc1ccc(OC(=O)c2cc3ccccc3o2)cc1 | 98% (active)
27 | COc1ccc(Cl)cc1NC(=O)CN(C)C(=O)CNC(=O)C12CC3CC(CC(C3)C1)C2 | -1.84% (inactive)
28 | Cc1ccc(OCC(=O)NCCCNC(=O)c2ccco2)cc1C | -2.8% (inactive)
29 | CC(=O)c1ccc(NC(=S)NC(=O)CC(C)C)cc1 | 29.6% (inactive)
30 | CC1=CC(=C(C#N)c2nc3ccccc3s2)C=C(C)N1c1ccc(F)cc1F | 3.53% (inactive)
31 | CCCc1c(C(=O)NN=Cc2ccncc2)nnn1-c1nonc1N | -1.92% (inactive)
32 | N#C/C(=C(/O)Cc1cccc2ccccc12)c1nc2ccccc2s1 | 88% (active)
33 | O=S1(=O)C[C@@H]2N=C(NN=Cc3ccccc3)S[C@@H]2C1 | -0.808% (inactive)
34 | COc1cc(NC=C2CC(=O)NC(C)=C2C#N)cc(OC)c1OC | -2.01% (inactive)
35 | O=C(CN1CCCCCC1)Nc1ccc(Br)cc1[N+](=O)[O-] | 5.98% (inactive)
36 | C[C@]12CCC3c4ccc(O)cc4CCC3C1CCC2OC(=O)CCC(=O)O (some centres undefined) | 1.18% (inactive)
37 | OCCC1CC(O)C(O)[C@]2(Cc3ccccc3O2)O1 (some centres undefined) | -11.4% (inactive) and -1.82% (inactive) and 6.13% (inactive)
38 | O=C(CN1CCCCCC1)Nc1ccc(Br)cc1Br | 4.57% (inactive)
39 | COc1ccc(S(=O)(=O)Nc2cccc3c2OC(CN(C)Cc2ccc(Cl)c(Cl)c2)C(C)CN(C(C)CO)C3=O)cc1 (centres undefined) | 11.2% (inactive)
40 | CCOc1ccc(-c2cc(C)[n+](CCN(CC)CC)c(-c3ccc(OCC)cc3)c2)cc1 | 97.1% (active)
41 | Cc1cc(C)c(C#N)c(SCC(=O)Nc2ccccc2)n1 | -0.258% (inactive)
42 | Cc1ccc(C)c(NC(=O)c2cc(-c3cc(C)cc(C)c3O)n[nH]2)c1 | 99.5% (active)
43 | COc1ccc2c(c1)SC(C)CC2=O (centres undefined) | -4.08% (inactive)
44 | CSCc1cc(N2CCOCC2)nc(SCc2ccc(Cl)cc2Cl)n1 | 93.1% (active)
45 | CC=C(C)C(=O)Nc1cccc(C2=NOC3(C2)CC(C(N)=O)N(C(=O)c2ccc(OC)cc2)C3)c1 (centres undefined) | 0.227% (inactive)
46 | COc1ccc(-c2cc(C3CCN(c4ncccc4[N+](=O)[O-])CC3)[nH]n2)cc1 | 100% (active)

Row | SMILES | growth inhibition
47 | CCc1ccc2c(c1)C1(NN=C(c3ccccc3)S1)C(=O)N2 (centres undefined) | 95.8% (active)
48 | O=C(NN=Cc1cccnc1)C1CC1(c1ccccc1)c1ccccc1 (centres undefined) | 9.47% (inactive)
49 | O=C(COC(=O)C=Cc1ccccc1)Nc1cc(C(F)(F)F)ccc1N1CCOCC1 | -9.22% (inactive)
50 | CC(C)C(=NNc1ccccc1[N+](=O)[O-])c1ccccc1 | 42.3% (inactive)
51 | c1ccc2c(CNn3cnnc3)cccc2c1 | 4.79% (inactive)
52 | Cc1ccc(C=NNC(=O)CSc2nc3ccccc3c(=O)n2-c2ccccc2)s1 | -33.9% (inactive)
53 | Cc1cc(C(=O)NN=C2CCCC(C)C2)n[nH]1 (centres undefined) | 1.57% (inactive)
54 | CCC(=O)CC(c1ccc([N+](=O)[O-])cc1)c1c(O)c2ccccc2oc1=O (centres undefined) | 12% (inactive)
55 | COc1ccc(C=NNc2nn3cnnc3c3ccccc23)cc1 | 12.2% (inactive)
56 | O=C(NN=Cc1cccs1)c1cnccn1 | 1.82% (inactive)
57 | NC(=O)CC1NC(=O)C(CCC(=O)O)NC(=O)c2cc([N+](=O)[O-])cc(I)c2NCCCC(C(N)=O)NC1=O (centres undefined) | 5.02% (inactive)
58 | COc1ccc(CNC(=O)Cc2ccc(-c3ccccc3)cc2)cc1OC | -1.11% (inactive)
59 | COc1ccc(C=NNC(=O)CN2CCCC2)cc1 | 3.93% (inactive)
60 | O=C(Nc1ccccc1)Oc1cccc2cccnc12 | 99.7% (active)
61 | COc1ccc(C=NNC(=O)CCc2n[nH]c(=O)[nH]c2=O)cc1OC | -0.0548% (inactive)
62 | CC(CC(=O)Nc1ccccn1)=NNC(=O)C(=O)Nc1cccc(C)c1 | 3.99% (inactive)
63 | COc1cccc(C2CC=C(C(=O)O)C(c3ccc(F)cc3)N2S(=O)(=O)c2ccc(C)cc2)c1 (centres undefined) | 24.5% (inactive)
64 | CCc1ccc(C=Nn2c(C)cc(C)c(C#N)c2=O)cc1 | 11.9% (inactive)
65 | CC1CCCC(C)N1N=Cc1ccc([N+](=O)[O-])cc1 (centres undefined) | 18% (inactive)
66 | CCOC1OC(C(=O)N2CCOCC2)=CC(c2ccc3c(c2)OCO3)C1CCCO (centres undefined) | 2.32% (inactive)
67 | CN1CCN(c2nc(Nc3ccc(O)cc3)nc3ccccc23)CC1 | -7.09% (inactive)
68 | Cc1ccc(C(=O)NNC(=O)C(C)Oc2ccc3ccccc3c2)o1 (centres undefined) | 8% (inactive)
69 | COc1ccc(C(C)=NNC(=O)c2cccc(S(=O)(=O)N3CCCC3)c2)c(O)c1 | 4.49% (inactive)

Row | SMILES | growth inhibition
70 | N#CC1=C(SCc2ccccc2)NC(=O)C(C#N)C12CCCC2 (centres undefined) | -2.16% (inactive)
71 | O=[N+]([O-])c1cccc(C=NNc2nc(NCc3ccccc3)nc(N3CCOCC3)n2)c1O | 1.29% (inactive)
72 | CC(=O)c1cccc(NC(=O)C2COc3ccccc3O2)c1 (centres undefined) | 8.46% (inactive)
73 | CS(=O)(=O)c1ccc(CNC(=O)[C@]2(C(F)(F)F)CC(CCc3ccccc3)CCCO2)cc1 (some centres undefined) | -0.803% (inactive)
74 | O=C(COC(=O)c1ccc([N+](=O)[O-])cc1Cl)NC(=O)c1ccccc1 | -1.26% (inactive)
75 | Nc1scc[n+]1Cc1cccc2cccnc12 | 3.29% (inactive)
76 | Cc1[nH]n(-c2cccc(Cl)c2)c(=O)c1-c1ccc(Cl)cc1 | 87.7% (active)
77 | COc1ccc(/C=C\C(=O)Oc2cccc(C=NNC(=O)Cc3ccc(OC)c(OC)c3)c2)cc1 | 28.2% (inactive)
78 | O=c1ccnc(Nc2ccc(Cl)cc2)[nH]1 | -0.107% (inactive)
79 | Cc1nnc(SCC(=O)NC2CCCC2)s1 | -2.03% (inactive)
80 | O=C(/C=C/c1ccc([N+](=O)[O-])o1)NNC(=O)c1ccc(F)cc1 | 98.7% (active)
81 | O=C1/C(=C/c2cccs2)CCC1C1CCCC1 (centres undefined) | 8.34% (inactive)
82 | NC(=O)C(=Cc1ccccc1)NC(=O)C=Cc1ccccc1 | -1.58% (inactive)
83 | CC(=NNC(=O)CNC(=O)C1COc2ccccc2O1)c1ccc([N+](=O)[O-])cc1 (centres undefined) | 0.446% (inactive)
84 | O=C(CNc1ccc2ccccc2c1)NN=Cc1ccc(C(=O)O)cc1 | 1.63% (inactive)
85 | C(=Nn1c2ccccc2c2ccccc21)c1ccccc1 | 11.7% (inactive)
86 | CNC(=O)CCCCC(=O)NN=Cc1ccc(Cl)cc1Cl | -1.21% (inactive)
87 | COc1ccc(CCNC(=O)C(Sc2ccccn2)c2ccccc2)cc1OC (centres undefined) | 9.85% (inactive)
88 | O=C(CNC(=O)c1ccco1)NN=Cc1ccc(O)cc1O | 4.74% (inactive)
89 | CC1CN(C(C)CO)C(=O)Cc2cc(NC(=O)C3CC3)ccc2OC1CN(C)Cc1ccc(Oc2ccccc2)cc1 (centres undefined) | 9.46% (inactive)
